# Calb FLC – affects C. albicans growth with fluconazole | AID 1979 | C. albicans CaCi-2 (fluconazole-resistant clinical isolate) + fluconazole, Alamar Blue growth, 48 h | 0.57% of 300,000 active | growth inhibition, % (no concentration beside the values);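 active = growth inhibition above about 58% in most replicates, limit read from the data, passing the limit was not always enough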;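 also: all wells also contain fluconazole at 8 µg/ml as a sub-toxic cotreatment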
# Mdm2-MdmX inh – human Mdm2/MdmX binding inhibition; O15151+Q00987; SaOS-2 split-luciferase Mdm2/MdmX complementation, luminescence; inhibition, % at 8 µM; 3% of 330,000 active; AID 485346;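 active = inhibition of at least 50% at 8 µM in the primary screen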
# CSC inhib – cancer stem cell inhibition; cancer stem cell-like cells viability, luminescence; inhibition, % at 7.5 µM; 1.1% of 300,000 active; AID 2717; in the data active = inhibition above about 75%; tested in HMLE shEcad cells
# Beta cell apopt – blocks beta cell apoptosis | INS-1E cytokine-induced death, ATP luminescence, 48 h; percent of positive-control rescue, neutral wells zero | protection from apoptosis, % (concentration not given with the values) | 0.8% of 300,000 active | AID 435005;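 active = Every replicate reaches about 75%, or at least half do and their mean reaches it too, limit read from the data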;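 also: higher means more ATP so stronger rescue from cytokine killing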
# MPTP block – permeability transition pore inhibition; 1.4% of 360,000 active; inhibition, % at 10 µM; isolated mouse mitochondria, Ca2+ swelling absorbance, 30 min;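 active = inhibition of 50% or more, scaled per plate between neutral and stimulator controls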
# SKKanGAS inh – blocks kanamycin growth of S. pyogenes SKKanGAS strain. BacTiter-Glo, 6 h. inhibition, % at 7.5 µM. 1.3% of 300,000 active;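 active = mean replicate score, as percent of positive control median, at least 50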;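 also: strain carries kanamycin resistance gene driven by streptokinase promoter and grows in 40 µg/ml kanamycin; loss of luminescence reflects streptokinase promoter inhibition or plain growth inhibition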
# Mdm2-MdmX conf – human Mdm2/MdmX binding inhibition, confirmed; shares compounds with Mdm2-MdmX inh; luminescent assay; inhibition, % at 8 µM; 55% of 10,000 active; AID 489028; in the data active = inhibition above about 40%
# Full FLuc ctr – counter-screen for Mdm2/MdmX inhibitors: full-length luciferase. inhibition, % at 8 µM. SaOS-2 full-length luciferase counterscreen, luminescence. 77% of 6,200 active. shares compounds with Mdm2-MdmX inh;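 active = mean inhibition at 8 µM reaching about 37%, which flags the compound as non-specific, limit read from the data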;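 also: p53-null SaOS-2 cells with luciferase driven by a doxycycline-inducible promoter; compound on cells about two nights before reading with doxycycline added after day one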
# Hits are given with their value; . = inactive; ? = inconclusive; / = no result shown. Only some compounds are listed: those with a hit (about 5.4% of all), similar ones and a draw of the others.
SMILES,Calb FLC,Mdm2-MdmX inh,CSC inhib,Beta cell apopt,MPTP block,SKKanGAS inh,Mdm2-MdmX conf,Full FLuc ctr
CN(C)CCCN(C(=O)c1cc(Cl)sc1Cl)c1nc2cc3c(cc2s1)OCO3,.,54,.,.,.,.,.,/
Cc1nc2ccc(Nc3ccncc3)cc2s1,.,.,.,.,.,.,/,/
CCC(=O)Nc1nonc1-c1nc2ccccc2n1Cc1cccc2ccccc12,.,64,.,.,.,.,70,109
NC1=NC[C@H](Cc2ccccc2)N1CCc1cc(C(F)(F)F)cc(C(F)(F)F)c1,.,63,.,.,.,.,.,/
Cc1ccccc1NC(=S)N1CCCC(c2nc3ccccc3[nH]2)C1 (configuration not stated),.,.,.,.,.,.,/,/
CCOC(=O)Cn1c(-c2nonc2NC(=O)c2ccccc2F)nc2ccccc21,.,91,.,.,.,.,93,.
CCN1C(=O)[C@H]2[C@@H](c3ccc(C)cc3)N[C@]3(CCCN(Cc4ccc(C(F)(F)F)cc4)C3=O)[C@H]2C1=O,/,/,/,/,.,/,/,/
COC(=O)c1c(NC(=S)NN2CCN(C)CC2)sc2c1CCC(C)C2 (configuration not stated),.,91,104,.,.,.,.,/
CC(C)C[C@@H](CO)N(Cc1ccccc1)S(=O)(=O)N(Cc1ccccc1)[C@H](CO)CC(C)C,/,81,125,.,.,/,.,/
C=CCn1c(Cc2cccs2)nnc1SCC(=O)c1ccc2ccccc2c1,.,.,.,.,.,.,/,/
COc1ccc2nc(N(CCN(C)C)C(=O)/C=C/c3cccs3)sc2c1,.,53,.,.,.,.,.,44
c1ccc2c(c1)ncn2-c1ccc(-c2ccnc3ncnn23)cc1,.,.,.,.,.,.,/,/
O=C(O)c1cccc(NC(=S)NC(=O)c2ccncc2)c1,.,53,.,.,.,.,.,/
Cc1cccc(OCC(=O)NC(=S)Nc2ccccc2N2CCOCC2)c1C,.,73,.,.,.,.,.,/
CCN(C(=O)c1ccc(NC(=O)Cc2ccccc2)cc1)c1ccccc1,.,.,.,.,.,.,/,/
Cc1cc(-c2ccc(C(C)C)c(S(=O)(=O)N3CCN(c4ccccn4)CC3)c2)on1,.,63,.,.,.,.,62,52
Cc1ccc(Cc2nnc3n(-c4ccccc4)nc(C(=O)c4ccccc4)n3c2=O)cc1,.,53.0,.,/,.,.,57.9,53.4
O=C(c1cccc([N+](=O)[O-])c1)N1CCN(c2ccc(N3CCOCC3)nn2)CC1,.,.,.,/,.,.,/,/
COc1ccc(OCC(O)Cn2c(=N)n(CCN3CCCCC3)c3ccccc32)cc1 (configuration not stated),/,52.5,.,.,.,/,40.9,76.8
COc1ccc(C2=NNC(c3cc(Cl)cc4c3OCOC4)C2)c(O)c1 (configuration not stated),.,.,.,/,/,.,/,/
CCN(CC)c1ccc(-c2nn3c(-c4ccccc4OC)nnc3s2)cc1,.,76,93,.,.,56,65,73
CSc1ncccc1C(=O)OCC(=O)NC1CCS(=O)(=O)C1 (configuration not stated),.,.,.,.,.,.,/,/
CCC(C)Oc1cc(-c2ccnc(Nc3cccc(Cl)c3)n2)ccn1 (configuration not stated),.,95,.,.,.,.,73,.
COc1ccc(CCN2C(=O)CC(NNC(=O)c3cccc(O)c3)C2=O)cc1 (configuration not stated),.,.,.,.,.,.,/,/
Cc1ccc(NS(=O)(=O)c2ccc(-c3cnc(C4CC4)o3)cc2)c(C)c1,.,77,?,.,.,.,56,95
SMILES,Calb FLC,Mdm2-MdmX inh,CSC inhib,Beta cell apopt,MPTP block,SKKanGAS inh,Mdm2-MdmX conf,Full FLuc ctr
COc1cccc(NC(=O)N2CCCC(C(=O)NC3CCCCC3C)C2)c1 (configuration not stated),.,.,/,.,.,.,/,/
C[C@@]12C(=O)Nc3ccc(F)cc3C(=O)N1[C@H]1c3ccccc3OC[C@@H]1[C@@H]2c1ccccc1,/,.,.,.,.,/,/,/
COc1cc(C(=O)NC(=S)Nc2ccc(NC(=O)c3ccco3)cc2)cc(OC)c1OC,.,54,.,.,.,66,.,/
O=C(CN1C(=O)c2ccccc2C1=O)Nc1cccc2cccnc12,.,.,.,/,.,.,/,/
Cc1nccc(-c2ccc(-n3cnc4ccccc43)cc2)n1,.,.,.,.,.,.,/,/
CCOC(=O)c1cc(-c2ccccc2)sc1NC(=O)c1ccc(OC)cc1,?,75.0,.,.,/,.,.,/
O=C1C(=O)C(Cl)=C(Cl)C(Cl)=C1Cl,/,/,/,/,.,/,/,/
CCOc1ccc(C(=O)NC(=S)Nc2ncccc2C)cc1[N+](=O)[O-],.,78,.,.,.,.,.,/
CCOCCCNc1nc2nc3ccc(C)cn3c(=O)c2cc1C(=O)NCC1CCCO1 (configuration not stated),.,.,.,.,.,.,/,/
Cc1nc(NS(=O)(=O)c2ccccc2)sc1NC(=O)OCCN(C)C,.,.,.,.,.,.,/,/
CC1(C)C(=O)Nc2ccccc2N1C(=O)Cn1ncc(Cl)c(Cl)c1=O,.,100,?,.,.,.,91,40
COc1cc(C)nc(N2CCCC(C(=O)Nc3cccc(Cl)c3C)C2)n1 (configuration not stated),.,.,/,.,.,.,/,/
CCOC(=O)c1c(NC(=O)CSc2nnc(-c3c[nH]c4ccccc34)n2CCOC)sc2c1CCCCC2,.,56.0,.,.,.,.,.,/
CCOc1ccc(N2C(=O)S/C(=C\c3cc(OC)c(OC)c(OC)c3)C2=O)cc1,.,53,.,.,.,.,.,/
O=C(COc1ccccc1)Nc1ccccc1N1CCCCC1,.,.,.,.,.,.,/,/
CCCCc1c(-c2ccccc2Br)ncn1CCc1ccccc1OC,/,/,/,/,.,/,/,/
COCCN(C(=O)COC(=O)CCc1ccccc1OC)c1c(N)n(Cc2ccccc2)c(=O)[nH]c1=O,.,.,.,/,.,.,/,/

# Bioassay records from PubChem.
